Results: PubChem BioAssay (EPA / NIEHS)
The source made the active and inactive calls. How the source made its calls: active means hit-call score of the fitted dose curve at least 0.9, where 1 is the maximum; inactive means score below 0.9.

Key:
Details in all cases: mRNA level, 48 h; actives raise or lower the signal
[1] = read-out: Alpha-fetoprotein (AFP) gene, AFP (gene 174); assay: LTEA_HepaRG_AFP: Life Technologies and Expression Analysis (LTEA) Assay for Alpha-fetoprotein (AFP) gene using HepaRG (AID 2283472)
Summary of the method: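 HepaRG, single lot; 48 h post-plating -> serum-free induction medium; cpd 8-pt, 100 uM top, half-log, 0.5% DMSO, duplicate, 48 h. RNA -> qRT-PCR AFP, norm ACTB/GAPDH/POLR2A. Bidirectional fit vs DMSO.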

BCL2L11 (gene 10018) = assay: LTEA_HepaRG_BCL2L11: Life Technologies and Expression Analysis (LTEA) Assay for Bcl-2 (BCL2L11) gene using HepaRG (AID 2283473)
Summary of the method: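 HepaRG, 48 h exposure, 8-pt half-log series from 100 uM in 0.5% DMSO, duplicates; qRT-PCR (Fluidigm TaqMan) for BCL2L11, housekeeping-normalized; bidirectional curve fit relative to DMSO baseline.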

[2] = read-out: Apolipoprotein A-V (APOA5) gene, APOA5 (gene 116519); assay: LTEA_HepaRG_APOA5: Life Technologies and Expression Analysis (LTEA) Assay for Apolipoprotein A-V (APOA5) gene using HepaRG (AID 2283474)
Summary of the method: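 HepaRG, 48 h chemical exposure in serum-free induction medium, 8-pt half-log series (top 100 uM), 0.5% DMSO vehicle, duplicates. Readout: APOA5 mRNA by qRT-PCR, housekeeping-normalized; bidirectional fit vs DMSO baseline.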

[3] = read-out: Apoptosis regulator Bcl-2 (Homo sapiens) (UniProt P10415); assay: LTEA_HepaRG_BCL2: Life Technologies and Expression Analysis (LTEA) Assay for Bcl-2 gene using HepaRG (AID 2283475)
Summary of the method: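 HepaRG, plated 48 h then switched to serum-free induction medium; dosed 48 h, 8 conc. (max 100 uM, half-log steps), duplicate, 0.5% DMSO. Lysis in RLT, RNA isolated, TaqMan qRT-PCR for BCL2; ACTB/GAPDH/POLR2A normalisation; bidirectional fit vs DMSO.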

[4] = read-out: Bcl-2 (BID) gene, BID (gene 637); assay: LTEA_HepaRG_BID: Life Technologies and Expression Analysis (LTEA) Assay for Bcl-2 (BID) gene using HepaRG (AID 2283476)
Summary of the method: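 Transcript levels of BID, measured by qRT-PCR and normalized to three housekeeping genes, were fitted bidirectionally against DMSO controls. Cells were HepaRG, dosed 48 h at up to 100 uM.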

Caspase-3 (Homo sapiens) = Caspase-3 (Homo sapiens) (UniProt P42574); assay: LTEA_HepaRG_CASP3: Life Technologies and Expression Analysis (LTEA) Assay for cysteine-aspartic acid protease (CASP3) using HepaRG (AID 2283477)
Caspase-3 (Homo sapiens), sequence (P42574 whole entry, looked up): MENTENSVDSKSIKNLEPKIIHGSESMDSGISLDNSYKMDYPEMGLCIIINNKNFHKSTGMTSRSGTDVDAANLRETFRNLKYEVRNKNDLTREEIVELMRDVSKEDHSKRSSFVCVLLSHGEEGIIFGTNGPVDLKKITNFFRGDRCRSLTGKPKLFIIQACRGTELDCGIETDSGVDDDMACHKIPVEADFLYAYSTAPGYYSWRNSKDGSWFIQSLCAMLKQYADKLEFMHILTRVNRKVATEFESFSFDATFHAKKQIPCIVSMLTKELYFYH
Summary of the method: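 HepaRG, 48 h exposure, 8 conc. (top 100 uM, half-log steps, duplicate), 0.5% DMSO vehicle; qRT-PCR of CASP3 transcript, housekeeping-normalised (ACTB/GAPDH/POLR2A); bidirectional curve fit vs DMSO baseline.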

[5] = read-out: Cytochrome P450 (CYP24A1), CYP24A1 (gene 1591); assay: LTEA_HepaRG_CYP24A1: Life Technologies and Expression Analysis (LTEA) Assay for Cytochrome P450 (CYP24A1) using HepaRG (AID 2283478)
Summary of the method: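 qRT-PCR read-out: CYP24A1 transcript levels normalized to three housekeeping genes, bidirectional curve fits against 0.5% DMSO baseline. Human HepaRG cells treated 48 h with chemicals at eight concentrations from 100 uM in half-log steps.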

[6] = read-out: Cytochrome P450 (CYP1A2), CYP1A2 (gene 1544); assay: LTEA_HepaRG_CYP1A2: Life Technologies and Expression Analysis (LTEA) Assay for Cytochrome P450 (CYP1A2) using HepaRG (AID 2283479)
Summary of the method: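 HepaRG, 48 h exposure, top 100 uM, half-log 8-pt, 0.5% DMSO vehicle, duplicates. Readout: TaqMan qRT-PCR of CYP1A2 mRNA, housekeeping-normalized (ACTB/GAPDH/POLR2A). Gain/loss fit relative to DMSO baseline.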

[7] = read-out: cysteine-aspartic acid protease (CASP8), CASP8 (gene 841); assay: LTEA_HepaRG_CASP8: Life Technologies and Expression Analysis (LTEA) Assay for cysteine-aspartic acid protease (CASP8) using HepaRG (AID 2283480)
Summary of the method: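 HepaRG, 48 h exposure, duplicate wells; 8 conc, half-log from 100 uM, 0.5% DMSO. Serum-free induction medium. CASP8 mRNA by TaqMan qRT-PCR, norm. ACTB/GAPDH/POLR2A; gain/loss fitted vs DMSO.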

[8] = read-out: Cytochrome P450 (CYP2B6), CYP2B6 (gene 1555); assay: LTEA_HepaRG_CYP2B6: Life Technologies and Expression Analysis (LTEA) Assay for Cytochrome P450 (CYP2B6) using HepaRG (AID 2283481)
Summary of the method: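 Read-out is CYP2B6 mRNA by TaqMan qRT-PCR, normalized to three housekeeping genes and fitted bidirectionally against 0.5% DMSO baseline. Human HepaRG cells received test chemicals for 48 h, top concentration 100 uM, half-log dilutions.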

[9] = read-out: Cytochrome P450 2C19 (Homo sapiens) (UniProt P33261); assay: LTEA_HepaRG_CYP2C19: Life Technologies and Expression Analysis (LTEA) Assay for CYP2C19 using HepaRG (AID 2283482)
Summary of the method: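 HepaRG, 48 h chemical exposure, 8-pt half-log series from 100 uM in 0.5% DMSO, duplicates. Readout: CYP2C19 mRNA by TaqMan qRT-PCR, housekeeping-normalized. Bidirectional fit vs DMSO baseline; phenobarbital 1mM as induction control.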

CYP2C8 (gene 1558) = assay: LTEA_HepaRG_CYP2C8: Life Technologies and Expression Analysis (LTEA) Assay for CYP2C8 using HepaRG (AID 2283483)
Summary of the method: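 CYP2C8 mRNA induction or loss, by qRT-PCR normalized to ACTB/GAPDH/POLR2A, is read in HepaRG cells after 48 h treatment. Concentrations run from 100 uM down in half-log dilutions, with 0.5% DMSO as vehicle and baseline.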

CYP2C9 (gene 1559) = assay: LTEA_HepaRG_CYP2C9: Life Technologies and Expression Analysis (LTEA) Assay for CYP2C9 using HepaRG (AID 2283484)
Summary of the method: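 Cells plated 48 h, switched to serum-free induction medium, then treated in duplicate for 48 h at eight concentrations (max 100 uM, 0.5% DMSO). RNA then analysed by qRT-PCR for CYP2C9; curves fitted in both directions relative to DMSO.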

CYP2E1 (gene 1571) = assay: LTEA_HepaRG_CYP2E1: Life Technologies and Expression Analysis (LTEA) Assay for CYP2E1 using HepaRG (AID 2283485)
Summary of the method: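 Human liver line HepaRG, plated 48 h, then serum-free induction medium + chemical x 48 h; 8-pt CRC from 100 uM, half-log, 0.5% DMSO, n=2. Readout: CYP2E1 mRNA qRT-PCR vs ACTB/GAPDH/POLR2A; bidirectional fit vs DMSO.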

CYP4A11 (gene 1579) = assay: LTEA_HepaRG_CYP4A11: Life Technologies and Expression Analysis (LTEA) Assay for CYP4A11 using HepaRG (AID 2283486)
Summary of the method: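 CYP4A11 transcript levels were quantified by TaqMan qRT-PCR after HepaRG human liver cells were treated for 48 hours with test chemicals (top 100 uM, half-log dilutions, 0.5% DMSO). Gain or loss of signal was fitted relative to DMSO.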

[10] = read-out: Cytochrome P450 3A4 (Homo sapiens) (UniProt P08684); assay: LTEA_HepaRG_CYP3A4: Life Technologies and Expression Analysis (LTEA) Assay for CYP3A4 using HepaRG (AID 2283487)
Summary of the method: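 Differentiated HepaRG cells in serum-free induction medium exposed in duplicate for 48 h to 8 half-log concentrations up to 100 uM in 0.5% DMSO. CYP3A4 mRNA measured by qRT-PCR normalized to ACTB, GAPDH and POLR2A; bidirectional fit versus DMSO.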

[11] = read-out: DNA damage-inducible transcript 3 (DDIT3), DDIT3 (gene 1649); assay: LTEA_HepaRG_DDIT3: Life Technologies and Expression Analysis (LTEA) Assay for DNA damage-inducible transcript 3 (DDIT3) using HepaRG (AID 2283488)
Summary of the method: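 HepaRG plated 48 h, switched to serum-free induction medium, dosed 48 h (100 uM top, half-log, 8 pts, 0.5% DMSO, n=2); RNA isolated; DDIT3 by qRT-PCR; bidirectional curve fit vs DMSO.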

[12] = read-out: Pro-epidermal growth factor (Homo sapiens) (UniProt P01133); assay: LTEA_HepaRG_EGF: Life Technologies and Expression Analysis (LTEA) Assay for Epidermal growth factor (EGF) using HepaRG (AID 2283489)
Summary of the method: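 qRT-PCR readout of EGF transcript after 48 h chemical exposure of HepaRG cells; eight concentrations from 100 uM down in half-log steps, duplicate wells, 0.5% DMSO vehicle. Bidirectional curve fitting against DMSO baseline.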

[13] = read-out: Early growth response protein 1 (EGR1) transcription factor, EGR1 (gene 1958); assay: LTEA_HepaRG_EGR1: Life Technologies and Expression Analysis (LTEA) Assay for Early growth response protein 1 (EGR1) transcription factor using HepaRG (AID 2283490)
Summary of the method: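 Read-out is EGR1 mRNA level by qRT-PCR, normalized to three housekeeping genes and analysed for gain or loss of signal against 0.5% DMSO. Source cells: human HepaRG, treated 48 h at up to 100 uM in half-log dilutions.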

[14] = read-out: Ezrin (EZR), EZR (gene 7430); assay: LTEA_HepaRG_EZR: Life Technologies and Expression Analysis (LTEA) Assay for Ezrin (EZR) using HepaRG (AID 2283491)
Summary of the method: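 Differentiated human HepaRG cells, 48 h after plating, were exposed in serum-free induction medium for 48 hours to eight half-log concentrations up to 100 uM in 0.5% DMSO. EZR mRNA was measured by TaqMan qRT-PCR, normalized to ACTB, GAPDH and POLR2A, and fitted bidirectionally against DMSO.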

Measured: AC50

Cytochrome P450 3A4 (Homo sapiens), sequence (P08684 whole entry, looked up): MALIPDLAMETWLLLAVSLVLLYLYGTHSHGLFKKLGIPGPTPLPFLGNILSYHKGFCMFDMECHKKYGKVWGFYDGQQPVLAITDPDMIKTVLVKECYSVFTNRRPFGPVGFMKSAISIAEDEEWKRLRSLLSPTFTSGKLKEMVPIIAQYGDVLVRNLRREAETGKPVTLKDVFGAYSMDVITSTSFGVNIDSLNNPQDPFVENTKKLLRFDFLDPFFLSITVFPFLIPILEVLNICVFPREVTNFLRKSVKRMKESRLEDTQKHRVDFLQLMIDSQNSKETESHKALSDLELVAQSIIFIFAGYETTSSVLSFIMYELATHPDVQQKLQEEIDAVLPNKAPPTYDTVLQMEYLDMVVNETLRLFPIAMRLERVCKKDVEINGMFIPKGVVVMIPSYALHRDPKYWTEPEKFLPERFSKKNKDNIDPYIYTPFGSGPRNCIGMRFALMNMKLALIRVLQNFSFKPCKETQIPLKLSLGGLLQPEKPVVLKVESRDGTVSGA
Apoptosis regulator Bcl-2 (Homo sapiens), sequence (P10415 whole entry, looked up): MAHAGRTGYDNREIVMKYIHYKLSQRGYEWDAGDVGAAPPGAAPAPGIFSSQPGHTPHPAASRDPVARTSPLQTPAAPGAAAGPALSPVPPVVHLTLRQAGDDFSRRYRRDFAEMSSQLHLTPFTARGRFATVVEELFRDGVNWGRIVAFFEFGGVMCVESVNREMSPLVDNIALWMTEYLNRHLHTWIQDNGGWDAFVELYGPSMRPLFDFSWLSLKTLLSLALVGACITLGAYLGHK
Cytochrome P450 2C19 (Homo sapiens), sequence (P33261 whole entry, looked up): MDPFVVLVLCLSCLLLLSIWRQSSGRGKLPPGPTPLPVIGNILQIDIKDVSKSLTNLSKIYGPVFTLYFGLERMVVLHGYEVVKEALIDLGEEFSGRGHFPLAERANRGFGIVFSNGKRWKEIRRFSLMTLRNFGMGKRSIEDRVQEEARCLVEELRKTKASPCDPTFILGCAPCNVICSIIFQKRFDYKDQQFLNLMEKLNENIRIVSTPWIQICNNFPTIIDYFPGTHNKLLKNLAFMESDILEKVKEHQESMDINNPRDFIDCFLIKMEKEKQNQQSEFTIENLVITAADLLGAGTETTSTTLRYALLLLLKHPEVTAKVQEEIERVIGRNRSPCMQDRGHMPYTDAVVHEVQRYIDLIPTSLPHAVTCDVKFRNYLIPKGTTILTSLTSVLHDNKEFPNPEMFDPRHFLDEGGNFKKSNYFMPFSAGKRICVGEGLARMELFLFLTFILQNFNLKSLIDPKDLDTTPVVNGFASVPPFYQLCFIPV

Cc1cc(F)ccc1-c1cc(N2CC[C@@H](O)[C@H]2CO)ncc1N(C)C(=O)C(C)(C)c1cc(C(F)(F)F)cc(C(F)(F)F)c1
active: [1] 18 µM | BCL2L11 (gene 10018) 52.7 µM | [2] 12.9 µM | [3] 19.7 µM | Caspase-3 (Homo sapiens) 76.6 µM | [6] 21.1 µM | [8] 22.3 µM | [9] 23.7 µM | CYP2C8 (gene 1558) 21.4 µM | CYP2E1 (gene 1571) 10.3 µM | CYP4A11 (gene 1579) 15.7 µM | [10] 0.588 µM | [11] 71.1 µM | [12] 5.44 µM | [13] 61.2 µM
inactive: [4] | [5] | [7] | CYP2C9 (gene 1559)

O=c1[nH]sc2ccccc12
active: [6] 80.3 µM
not listed: [10] | [12]
inactive: all other assays above

CCCCCCCCCCCCO
not listed: [10] | [12] | [14]
inactive: all other assays above

CC(C)(C)c1cc(/C=C2\SC(N)=NC2=O)cc(C(C)(C)C)c1O
inactive: [1] | [2] | [5] | [6] | CYP2C8 (gene 1558) | [12]
active: BCL2L11 (gene 10018) 96.8 µM | [3] 21.1 µM | [4] 15.8 µM | Caspase-3 (Homo sapiens) 15.8 µM | [7] 27.8 µM | [8] 93.7 µM | [9] 26.3 µM | CYP2C9 (gene 1559) 12.2 µM | CYP2E1 (gene 1571) 83.2 µM | CYP4A11 (gene 1579) 29.1 µM | [10] 90.9 µM | [11] 22.8 µM | [13] 50 µM

CC(C)(C)c1csc(-c2cc3cc(OCc4ccccc4CC(=O)O)ccc3o2)n1
active: [1] 23.9 µM | BCL2L11 (gene 10018) 18.8 µM | [2] 20 µM | [4] 75.7 µM | Caspase-3 (Homo sapiens) 77.7 µM | [8] 23.3 µM | [9] 33.5 µM | CYP2C8 (gene 1558) 25.5 µM | CYP2C9 (gene 1559) 12.5 µM | CYP2E1 (gene 1571) 16.8 µM | CYP4A11 (gene 1579) 23.2 µM | [11] 22.7 µM | [13] 89.5 µM | [14] 82.3 µM
inactive: [3] | [5] | [6] | [7] | [12]

CCCCCCCCOC(=O)c1cc(O)c(O)c(O)c1
active: [6] 39.5 µM
not listed: [14]
inactive: all other assays above
